Results taken from ChEMBL document CHEMBL1157539, “Thousands of chemical starting points for antimalarial lead identification” (Nature, 2010).

Columns and labels:
Assay type in all cases: functional
Plasmodium falciparum [1] = experiment: GSK_TCMDC: Inhibition of Plasmodium falciparum 3D7 in whole red blood cells, using parasite LDH activity as an index of growth. Test compounds present at 2uM
Plasmodium falciparum [2] = experiment: GSK_TCMDC: Inhibition of Plasmodium falciparum Dd2 in whole red blood cells, using parasite LDH activity as an index of growth. Test compounds present at 2uM
HepG2 = experiment: GSK_TCMDC: Percent inhibition of human HepG2 cell line. Test compounds present at 10uM.

Structure (SMILES)	Inhibition (Plasmodium falciparum [1]) [%]	Inhibition (Plasmodium falciparum [2]) [%]	Inhibition (HepG2) [%]
O=C(NCC1CCC(CNCCCc2ccccc2)CC1)Nc1ccc(Cl)c(Cl)c1 (centres undefined)	99	2	26
CC(=O)c1c(Cc2cccc(C(F)(F)F)c2)c[nH]c1C	94	92	6
Cl.c1ccc2c(C3CCN(CCCCOc4ccc5c(c4)CCN(CC4CC4)CC5)CC3)c[nH]c2c1	99	97	74
CCOC(=O)c1ccc(NC(=O)Nc2cccc(-c3cccc(-c4nc5cc(F)ccc5[nH]4)c3)c2)cc1	100	100	85
CN(C)CCN1CCN(CCCN2c3ccccc3Sc3ccc(C(F)(F)F)cc32)CC1.Cl	99	61	98
Nc1cc(-c2cc3c(OCc4ccccc4)cccc3[nH]2)ccn1	85	15	23
N#Cc1ccc(CN2CCC(Oc3ccc(NC(=O)c4cccs4)cc3)CC2)cc1.O=C(O)C(F)(F)F	83	82	10
O=C(NC1CCN(CCN2CCC(c3c[nH]c4ccccc34)CC2)CC1)c1ccc(-c2ccc(C(F)(F)F)cc2)cc1	99	100	100
Cc1c(CNCCCNc2nc3ccccc3[nH]2)sc(C(F)F)c1Br.Cl	100	5	9
COc1ccccc1NC(=O)Nc1cccc(-c2ccc(-c3nc4cccc(C)c4[nH]3)s2)c1	100	46	19
CCNC(=O)N1CCN(c2nc(-c3ccccc3)nc(COC)c2Cc2ccc(C)cc2)CC1	95	94	27
Cc1ccc2[nH]c3c(NCCCN4CCOCC4)ncnc3c2c1	100	9	0
Cc1cc(N2CCCC2)nc(Nc2ccc(NC(=O)c3ccccc3)cc2)n1	100	65	26
COc1cc2c(cc1O)[C@@H]1[C@H](O)[C@@H](O)C=C3CCN(C2)[C@H]31 [PSEUDOLYCORINE]	90	31	18
CN(C)CCN(Cc1ccccc1-c1ccc(CNCCc2ccccc2)cc1)C(=O)c1ccccc1.O=C(O)C(F)(F)F	95	97	81
CN(C)S(=O)(=O)c1ccc(C(=O)N(c2nc(-c3ccccc3)cs2)C2CCCCC2)cc1	98	46	7
C[C@H](Cc1ccc(OCCCCCCCOc2ccc(C[C@@H](C)NC[C@H](O)c3cccc(Cl)c3)cc2)cc1)NC[C@H](O)c1cccc(Cl)c1.Cl	99	97	99
Nc1cc(-c2ccc3c(N)nccc3c2)ccc1Cl	91	4	1
O=C(Nc1cccc(C(F)(F)F)c1)c1ccc(S(=O)(=O)NCC2CCCN(CC3CCCCC3)C2)cc1.O=C(O)C(F)(F)F (centres undefined)	95	9	26
CCCC(=O)NC(c1ccc(C)cc1)c1ccc2cccnc2c1O (centres undefined)	88	45	52
COc1ccc2nccc([C@@H](O)CN3CCC(NCc4cc5cccc(O)c5c(=O)[nH]4)CC3)c2c1.Cl	99	66	8
NC(=O)c1ccc(-n2cnc3cc(F)ccc32)cc1OCc1ccccc1C(F)(F)F.NC(=O)c1ccc(-n2cnc3ccc(F)cc32)cc1OCc1ccccc1C(F)(F)F	97	93	55
O=C(Nc1ccc(OC2CCN(Cc3ccc(F)cc3)C2)cc1)c1cccs1.O=C(O)C(F)(F)F (centres undefined)	94	92	2
Cc1nc2nc(N)nc(N)c2c(C)c1Cc1ccccc1Br.Cl	92	2	65
Cc1noc(C)c1-c1cccc(C(=O)NC2CCN(CCNC(=O)C(c3ccccc3)c3ccccc3)CC2)c1.O=C(O)C(F)(F)F	85	74	27
COc1cc(CNCCCNc2cc(=O)c3ccccc3[nH]2)c2c(c1)C(C)CN2C(=O)OC(C)(C)C (centres undefined)	96	87	0
Cc1ccc(-c2cc(C(=O)Nc3ccc(S(=O)(=O)N4CC(C)OC(C)C4)cc3)[nH]n2)c(O)c1 (centres undefined)	91	98	16
CCNc1cc(C(=O)N[C@@H](Cc2ccccc2)[C@H](O)CNC(CC)c2cccc(Cl)c2)cc(N2CCCCS2(=O)=O)c1.Cl (some centres undefined)	100	98	12
